The target in test [1] is Thyrotropin receptor (Homo sapiens) (UniProt P16473). Briefly: qHTS Assay for Antagonists of the Thyroid Stimulating Hormone Receptor (AID 488980). Also: series mostly up to about 58 µM; 0% is about no effect. Summed up: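 TSHR-HEK293 cells; 70 uM RO 20-1724 PDE inhibitor; compound + EC80 TSH (4 nM final); anti-cAMP cryptate antibody/cAMP-d2 in lysis buffer, 30 min RT; HTRF 665/620 nm read.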
(In general: Quantitative high-throughput screening tests each substance at several concentrations.)

Test [2] has as its target D(1A) dopamine receptor (Homo sapiens) (UniProt P21728). Briefly: HTS Assay for Allosteric Agonists of the Human D1 Dopamine Receptor: Primary Screen for Agonists (AID 488981). Also: 0% is about no effect. Summed up: (§1)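 Calcium flux in an inducible, force-coupled HEK293 Trex D1 line (overnight at 30 C): agonist mode is the 180 s kinetic read after compound; potentiator mode is the following 180 s read after dopamine at EC20.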

Test [3] has the same target. Description: HTS Assay for Allosteric Agonists of the Human D1 Dopamine Receptor: Primary Screen for Potentiators (AID 488982). Also: 0% is about no effect. In short, it runs like this: as §1
Test [4] shares this target. Briefly: HTS Assay for Allosteric Agonists of the Human D1 Dopamine Receptor: Primary Screen for Antagonists (AID 488983).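 Also: calcium flux response to an EC80 dopamine challenge measured with no-wash dye; % is scaled to controls: 0 for no effect and ±100 for the full control effect; nearly all actives have a fitted effect of over 65% in size.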 Summed up:
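Tetracycline-induced HEK293 T-REx D1 line, force-coupled to calcium flux, read with no-wash calcium dye. Compound added after 10 s baseline, read 180 s for agonism, then EC80 dopamine added and read a further 180 s.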

Test [5] is described as follows: Validation screen for small molecules that induce genotoxicity in human embryonic kidney (HEK293T) cells expressing luciferase-tagged ELG1 (AID 493106). Also: 0% is about no effect. In short, it runs like this:
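HEK293T cells expressing luciferase-tagged ELG1, 2,000 cells/well, exposed to compound 16 hr at 37 °C, 5% CO2. Luciferase read after ONE-Glo, 30 min at room temperature; increased signal indicates genetic stress.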

The target in test [6] is ATPase family AAA domain-containing protein 5 (Homo sapiens) (UniProt Q96QE3). Briefly: Validation screen for small molecules that inhibit ELG1-dependent DNA repair in human embryonic kidney (HEK293T) cells expressing luciferase-tagged ELG1 (AID 493107).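 Also: cells co-treated with the DNA-damaging agent 5-fluorouridine alongside compound; series mostly up to about 46 µM; % is scaled to controls: 0 for no effect and ±100 for the full control effect; inhibitors lower the ELG1-luciferase luminescence signal; nearly all actives have a fitted effect of over 70% in size.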 Summed up: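 HEK293T cells expressing luciferase-tagged ELG1, 2,000 per well, treated with 5-fluorouridine plus compound for 16 h at 37 C. ONE-Glo luminescence after 30 min at room temperature reports ELG1 reporter level.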
Sequence of ATPase family AAA domain-containing protein 5 (Homo sapiens) (Q96QE3 whole entry, looked up, the tested form may be a part): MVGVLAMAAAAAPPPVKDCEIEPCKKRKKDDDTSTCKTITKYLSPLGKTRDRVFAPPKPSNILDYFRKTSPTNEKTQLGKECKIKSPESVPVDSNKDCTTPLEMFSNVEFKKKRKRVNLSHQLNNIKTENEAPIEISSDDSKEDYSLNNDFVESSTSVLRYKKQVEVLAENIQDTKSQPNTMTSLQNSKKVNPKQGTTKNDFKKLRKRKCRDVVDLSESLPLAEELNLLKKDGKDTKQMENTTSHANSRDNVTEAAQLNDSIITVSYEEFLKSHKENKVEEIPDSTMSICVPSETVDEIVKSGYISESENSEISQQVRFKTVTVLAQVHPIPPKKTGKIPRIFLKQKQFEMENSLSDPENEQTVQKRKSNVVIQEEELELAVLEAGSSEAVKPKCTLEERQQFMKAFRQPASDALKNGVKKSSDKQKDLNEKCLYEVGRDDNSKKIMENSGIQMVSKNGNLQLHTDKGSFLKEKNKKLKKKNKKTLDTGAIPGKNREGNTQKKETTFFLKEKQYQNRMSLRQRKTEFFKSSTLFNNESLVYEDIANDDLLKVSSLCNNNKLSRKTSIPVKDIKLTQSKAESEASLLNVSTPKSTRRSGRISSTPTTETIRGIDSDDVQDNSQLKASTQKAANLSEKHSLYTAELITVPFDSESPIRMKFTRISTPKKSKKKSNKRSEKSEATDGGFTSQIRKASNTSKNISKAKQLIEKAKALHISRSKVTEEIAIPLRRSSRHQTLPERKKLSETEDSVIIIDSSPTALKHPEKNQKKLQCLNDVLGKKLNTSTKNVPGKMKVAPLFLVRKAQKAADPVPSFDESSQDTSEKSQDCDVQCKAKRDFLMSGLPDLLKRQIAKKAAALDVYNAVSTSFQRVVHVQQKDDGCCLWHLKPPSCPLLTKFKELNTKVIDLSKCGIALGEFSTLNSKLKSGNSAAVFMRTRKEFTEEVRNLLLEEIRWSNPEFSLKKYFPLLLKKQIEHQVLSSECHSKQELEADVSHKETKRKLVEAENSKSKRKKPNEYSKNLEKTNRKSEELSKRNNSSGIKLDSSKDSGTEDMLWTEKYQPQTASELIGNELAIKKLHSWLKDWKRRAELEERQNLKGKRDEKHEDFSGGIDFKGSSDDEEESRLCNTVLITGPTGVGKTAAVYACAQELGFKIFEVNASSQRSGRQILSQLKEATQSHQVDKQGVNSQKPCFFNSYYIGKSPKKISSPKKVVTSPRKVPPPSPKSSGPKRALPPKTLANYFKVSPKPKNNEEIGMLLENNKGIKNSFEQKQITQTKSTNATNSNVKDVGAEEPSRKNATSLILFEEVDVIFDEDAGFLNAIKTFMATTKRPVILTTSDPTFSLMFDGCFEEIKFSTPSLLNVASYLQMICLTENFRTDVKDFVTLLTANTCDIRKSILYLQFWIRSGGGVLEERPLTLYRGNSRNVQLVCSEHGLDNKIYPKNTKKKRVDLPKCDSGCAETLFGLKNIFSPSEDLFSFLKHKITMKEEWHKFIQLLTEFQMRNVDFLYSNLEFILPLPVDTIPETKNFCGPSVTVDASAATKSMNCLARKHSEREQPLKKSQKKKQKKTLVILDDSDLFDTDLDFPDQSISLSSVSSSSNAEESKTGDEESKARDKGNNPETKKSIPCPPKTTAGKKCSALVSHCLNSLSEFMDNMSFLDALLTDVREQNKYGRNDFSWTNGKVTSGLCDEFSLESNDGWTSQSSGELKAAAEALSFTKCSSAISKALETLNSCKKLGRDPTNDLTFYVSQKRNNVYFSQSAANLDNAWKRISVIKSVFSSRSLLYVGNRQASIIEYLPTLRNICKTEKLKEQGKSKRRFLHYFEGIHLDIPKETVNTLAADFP

Test [7] deals with Thyrotropin-releasing hormone receptor (Homo sapiens) (UniProt P34981). Description: qHTS for Small Molecule Agonists and Allosteric Enhancers of Human TRH Receptor: Validation Screen for Agonists (AID 493127;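 active = calcium activation more than 3 SD above the typical response in the agonist read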; also: 0% is about no effect). As to conditions: TRH receptor agonist cell assay; at 2 µM; stronger effect = higher value. In short, it runs like this:
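TRHR cells loaded with fluo-8 calcium dye; FDSS kinetic fluorescence (Ex 480/Em 530) read at 1 s/cycle after 23 nL compound addition. Agonist-mode calcium response recorded before the 10 nM TRH (EC20) addition.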

A short description of test [8]: Nrf2 qHTS screen for inhibitors: Validation (AID 493153; active = well fitted inhibition curve with a large enough effect in the main read-out, with a control signal flat, not every such curve was filed as active). The following applies: viability change: measured here: cytotoxicity max response. Summed up:
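A549 cells carrying ARE-firefly luciferase reporter, 5000 cells/well in 5% FBS OPTI-MEM, treated with compound over a concentration series for 18-24 h at 37 C. Luciferase luminescence gave Nrf2 activity; CellTiter-Fluor fluorescence gave viability.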

Test [9] in a line: qHTS for Inhibitors of Cell Surface uPA Generation: Validation Assay (AID 493164). Also: 0% is about no effect. Summed up:
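RAW 264.7 cells (4000/well) were plated overnight, then exposed for 18 h at 37 C, 5% CO2 to compounds in a 7-point 1:5 titration (2.45 nM–38.3 uM final). Intracellular ATP was read by ATP-Lite luminescence.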

Test [10] addresses Galactokinase (Homo sapiens) (UniProt P51570). Briefly: qHTS Validation Assay for Inhibitors of Human Galactokinase (GALK) (AID 493189). Also: 0% is about no effect. In short, it runs like this:
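Luminescence from leftover ATP (Kinase-Glo Plus, 10 min) served as read-out after a 1 h room-temperature reaction of 5 nM GALK, 100 uM galactose and 35 uM ATP at pH8.0.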

Test [11] addresses Phosphoglycerate kinase, glycosomal (Trypanosoma brucei brucei) (UniProt P07378). Description: qHTS Validation Assay to Find Inhibitors of Phosphoglycerate Kinase (AID 504547).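 Also: control wells lack PGK and mark full inhibition.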 Summed up:
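Inhibition of the enzyme is judged by a Kinase-Glo Plus luminescent signal following a one-hour incubation at room temperature. Because 1,3-BPG is unstable, it is made in situ by GAPDH at 100nM final; no-PGK wells define the baseline.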

Test [12] addresses phosphoglycerate mutase (Leishmania major) (UniProt Q4Q090). Description: qHTS Validation Assay to Find Inhibitors of Phosphoglycerate Mutase (AID 504548). Also: series mostly up to about 58 µM; % is scaled to controls: 0 for no effect and ±100 for the full control effect. Summed up:
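Lm PGAM at 1.25 nM final with substrate in 100 mM TEA pH 7.6, 5 mM MgCl2, 0.01% Tween-20; 45 min at room temperature. Kinase-GloPlus added, 10 min, end-point luminescence read.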

The nature of test [13]: qHTS for Inhibitors of ATXN expression: Validation (AID 588378). Also: series mostly up to about 57 µM; % is scaled to controls: 0 for no effect and ±100 for the full control effect; nearly all actives have a fitted effect of over 75% in size. In short, it runs like this:
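Cells: HEK293-ATXN2-FFLuc, phenol-red free DMEM, 2 h attachment. Compound pin-transfer, 24 h, 37 degrees C, 5% CO2. CellTiter-Fluor 30 min, Ex405/Em525; Bright-Glo 5 min, luminescence 2 s exposure.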

The target of test [14] is DNA dC->dU-editing enzyme APOBEC-3G (Homo sapiens) (UniProt Q9HC16). Description: qHTS for inhibitors of Vif-A3G interactions: Validation (AID 588379). Also: 0% is about no effect. Summed up:
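HeLa cells stably expressing Vif and A3G-eYFP, 700 cells/well, incubated overnight at 37 deg C, then exposed to compound overnight at 37 deg C. Inhibition of Vif-mediated degradation read as increased yellow fluorescence (Ex 488/Em 500-530) by laser-scanning cytometry.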

In test [15] the target is Voltage-gated inwardly rectifying potassium channel KCNH2 (Homo sapiens) (UniProt Q12809). Description: qHTS Assay for Small Molecule Inhibitors of the Human hERG Channel Activity (AID 588834).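 Also: top concentration of the series differs between compounds; % is scaled to controls: 0 for no effect and ±100 for the full control effect; lower thallium flux fluorescence means stronger hERG block; nearly all actives have a fitted effect of over 50% in size.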 In short, it runs like this:
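Concentration-response qHTS measuring drop in thallium-sensitive dye signal. U2OS cells carrying BacMam hERG; compound exposure ~10 min, then stimulation buffer and 2 min read at 1 sec intervals.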

Test [16] addresses Glutaminase kidney isoform, mitochondrial (Homo sapiens) (UniProt O94925). Briefly: qHTS for Inhibitors of Glutaminase (GLS): LOPAC Validation (AID 624146). Also: potency is read from the fitted curve at half-maximal effect; nearly all actives have a fitted effect of over 60% in size. In short, it runs like this:
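Enzyme dispensed in phosphate buffer (45 mM, pH 8.2, 0.02% Tween-20), compounds pinned in, then 1 mM L-glutamine solution and the glutamate oxidase–HRP–Amplex Red mix added; fluorescence read immediately and again after 30 min at room temperature.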

The nature of test [17]: qHTS of Trypanosoma Brucei Inhibitors: LOPAC Validation (AID 624147). Also: 0% is about no effect. In short, it runs like this:
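Assay buffer: 50 mM TEA pH 7.2, 100 mM KCl, 10 mM MgCl2, 0.05% BSA, 0.01% Tween-20. Pyruvate kinase from T. brucei plus substrate met compound, then ADP (130 uM final). Luminescence was read post 45 min RT.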

In test [18] the target is Glucagon-like peptide 1 receptor (Homo sapiens) (UniProt P43220). Briefly: qHTS of GLP-1 Receptor Agonists: LOPAC Validation (AID 624148).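 Also: luminescence from a luciferase reporter switched on by cAMP; 0% is about no effect; higher luminescence signal means agonism.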 Summed up:
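Agonism scored as increased luciferase luminescence driven by cAMP in HEK293 clones carrying GLP-1R. Cells settled 12 hours, received compound for 4-6 hr at 37 deg C, 5% CO2, and were read after 12 min detection reagent at RT.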

The nature of test [19]: qHTS of Nrf2 Activators: LOPAC Validation (AID 624149). Also: 0% is about no effect. Summed up:
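AREc32_Fluc cells, 1000/well in OPTI-MEM with 5% FBS, grown overnight, then exposed to compounds for 24 hr at 37 deg C, 5% CO2. ARE-driven firefly luciferase read by Steady-Glo luminescence after 30 min at RT.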

Test [20] in a line: HTS Assay for Allosteric Antagonists of the Human D2 Dopamine Receptor: Hit Validation in HTRF (AID 624455).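 Also: stable D1 dopamine receptor cell line scored for blocking the D1 response; % is scaled to controls: 0 for no effect and ±100 for the full control effect.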 In short, it runs like this: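 Hit validation in cells stably expressing the D1 dopamine receptor, run in HTRF format. Compounds were tested for their ability to inhibit the D1-mediated response.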
For orientation: Time-resolved FRET reads energy transfer from a long-lived donor to a nearby acceptor.

SMILES strings stand for the structures. Inconclusive results are not listed. Calls of active or inactive are those of the source. Unless noted, calls follow the shape of the dose curve; as a rule, active = well fitted curve in the direction sought with a large enough effect; inconclusive = small, poorly fitted or top-dose-only effect, or another doubt; inactive = no such curve, though single readings can be large; an effect the other way counts as inactive or inconclusive.

Sequence of D(1A) dopamine receptor (Homo sapiens) (P21728 whole entry, looked up): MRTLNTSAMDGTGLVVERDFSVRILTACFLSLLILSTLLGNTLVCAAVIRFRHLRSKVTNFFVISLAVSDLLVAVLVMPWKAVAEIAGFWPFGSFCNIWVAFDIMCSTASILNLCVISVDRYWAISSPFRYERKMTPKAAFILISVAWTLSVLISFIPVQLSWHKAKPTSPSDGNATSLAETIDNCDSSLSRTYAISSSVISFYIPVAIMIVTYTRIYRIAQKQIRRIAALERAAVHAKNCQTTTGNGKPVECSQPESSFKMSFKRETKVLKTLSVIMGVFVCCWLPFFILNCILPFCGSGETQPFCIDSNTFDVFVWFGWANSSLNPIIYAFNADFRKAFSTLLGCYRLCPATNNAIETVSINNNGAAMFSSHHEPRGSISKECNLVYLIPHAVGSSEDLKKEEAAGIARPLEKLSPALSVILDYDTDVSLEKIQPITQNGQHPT
Sequence of Glucagon-like peptide 1 receptor (Homo sapiens) (P43220 whole entry, looked up): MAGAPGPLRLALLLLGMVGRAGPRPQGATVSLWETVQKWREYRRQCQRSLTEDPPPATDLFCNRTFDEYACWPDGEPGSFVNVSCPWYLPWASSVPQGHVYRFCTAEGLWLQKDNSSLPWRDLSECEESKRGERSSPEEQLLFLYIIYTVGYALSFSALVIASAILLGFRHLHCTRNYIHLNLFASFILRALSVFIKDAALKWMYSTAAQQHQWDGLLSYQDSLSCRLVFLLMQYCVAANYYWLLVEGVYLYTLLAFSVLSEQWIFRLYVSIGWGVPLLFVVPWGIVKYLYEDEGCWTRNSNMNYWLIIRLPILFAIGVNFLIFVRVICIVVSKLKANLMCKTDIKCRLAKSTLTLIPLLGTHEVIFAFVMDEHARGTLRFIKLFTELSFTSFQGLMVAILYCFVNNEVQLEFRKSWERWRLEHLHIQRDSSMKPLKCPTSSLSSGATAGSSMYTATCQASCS
Sequence of phosphoglycerate mutase (Leishmania major) (Q4Q090 1-553): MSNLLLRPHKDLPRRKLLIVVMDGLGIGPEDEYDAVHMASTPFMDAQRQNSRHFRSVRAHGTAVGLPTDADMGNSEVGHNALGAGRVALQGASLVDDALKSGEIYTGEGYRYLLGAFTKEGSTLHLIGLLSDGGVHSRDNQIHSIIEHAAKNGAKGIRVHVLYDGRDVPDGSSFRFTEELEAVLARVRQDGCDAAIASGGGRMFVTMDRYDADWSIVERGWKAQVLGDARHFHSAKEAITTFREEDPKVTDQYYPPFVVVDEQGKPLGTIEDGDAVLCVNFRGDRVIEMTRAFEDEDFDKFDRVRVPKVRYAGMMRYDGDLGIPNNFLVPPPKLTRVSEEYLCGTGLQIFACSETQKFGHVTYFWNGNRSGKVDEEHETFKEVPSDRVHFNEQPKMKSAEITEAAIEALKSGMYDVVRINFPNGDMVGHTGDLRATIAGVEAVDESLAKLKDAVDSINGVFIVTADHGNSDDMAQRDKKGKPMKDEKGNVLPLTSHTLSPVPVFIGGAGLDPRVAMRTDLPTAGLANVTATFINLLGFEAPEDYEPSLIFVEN
Sequence of DNA dC->dU-editing enzyme APOBEC-3G (Homo sapiens) (Q9HC16 whole entry, looked up): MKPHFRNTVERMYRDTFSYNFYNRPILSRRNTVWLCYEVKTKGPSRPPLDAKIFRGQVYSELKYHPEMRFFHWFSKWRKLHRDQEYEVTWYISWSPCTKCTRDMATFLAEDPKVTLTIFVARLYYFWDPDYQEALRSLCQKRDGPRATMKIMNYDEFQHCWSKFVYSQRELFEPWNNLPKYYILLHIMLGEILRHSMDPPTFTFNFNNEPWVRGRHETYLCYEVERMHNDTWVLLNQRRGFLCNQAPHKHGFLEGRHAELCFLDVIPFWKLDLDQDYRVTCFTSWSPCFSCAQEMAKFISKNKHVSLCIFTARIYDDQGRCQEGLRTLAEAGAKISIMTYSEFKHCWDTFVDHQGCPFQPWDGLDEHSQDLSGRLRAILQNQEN
Sequence of Thyrotropin-releasing hormone receptor (Homo sapiens) (P34981 whole entry, looked up): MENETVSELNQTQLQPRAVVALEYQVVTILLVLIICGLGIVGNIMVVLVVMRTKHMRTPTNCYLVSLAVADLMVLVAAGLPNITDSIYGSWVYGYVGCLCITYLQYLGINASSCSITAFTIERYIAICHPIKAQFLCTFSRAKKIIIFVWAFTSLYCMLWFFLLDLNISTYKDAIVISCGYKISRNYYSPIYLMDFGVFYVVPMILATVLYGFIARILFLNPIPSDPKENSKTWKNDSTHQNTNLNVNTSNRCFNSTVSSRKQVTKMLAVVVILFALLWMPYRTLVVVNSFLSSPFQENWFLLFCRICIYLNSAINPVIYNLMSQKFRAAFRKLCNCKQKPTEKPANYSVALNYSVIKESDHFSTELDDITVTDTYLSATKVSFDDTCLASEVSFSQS
Sequence of Phosphoglycerate kinase, glycosomal (Trypanosoma brucei brucei) (P07378 whole entry, looked up): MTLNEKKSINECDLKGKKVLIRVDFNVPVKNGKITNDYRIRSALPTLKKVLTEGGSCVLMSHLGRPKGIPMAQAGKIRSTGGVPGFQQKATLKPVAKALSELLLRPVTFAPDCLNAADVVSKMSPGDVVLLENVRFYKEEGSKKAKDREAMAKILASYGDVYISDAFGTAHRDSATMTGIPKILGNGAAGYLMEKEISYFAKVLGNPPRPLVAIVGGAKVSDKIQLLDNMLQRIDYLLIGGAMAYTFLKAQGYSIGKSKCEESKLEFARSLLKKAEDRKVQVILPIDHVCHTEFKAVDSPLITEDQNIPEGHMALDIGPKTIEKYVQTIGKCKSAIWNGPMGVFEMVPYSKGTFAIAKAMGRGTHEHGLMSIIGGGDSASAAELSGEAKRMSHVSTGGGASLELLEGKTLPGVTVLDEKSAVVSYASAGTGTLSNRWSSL
Sequence of Galactokinase (Homo sapiens) (P51570 whole entry, looked up): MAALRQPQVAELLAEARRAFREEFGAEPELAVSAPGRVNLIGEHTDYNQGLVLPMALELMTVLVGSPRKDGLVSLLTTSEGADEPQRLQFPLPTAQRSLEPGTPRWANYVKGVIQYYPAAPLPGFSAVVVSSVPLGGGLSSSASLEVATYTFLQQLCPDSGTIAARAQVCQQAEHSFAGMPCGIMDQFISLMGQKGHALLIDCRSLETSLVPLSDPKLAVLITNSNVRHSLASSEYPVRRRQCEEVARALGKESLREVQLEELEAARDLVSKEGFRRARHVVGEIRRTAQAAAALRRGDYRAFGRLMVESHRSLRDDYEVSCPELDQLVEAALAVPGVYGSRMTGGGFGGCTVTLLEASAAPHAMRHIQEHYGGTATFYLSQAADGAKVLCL

`N#C/C(=C\c1ccc(O)c(O)c1)C(=O)Nc1ccccc1`: the call in test [1], in test [2], in test [3], in test [4], in test [8] and in test [9] was inactive. Moreover, the outcome in test [10], in test [12], in test [17], in test [18], in test [19] and in [20] was inactive. The Potency result in test [5], in test [6], in [11], in [13], in test [14] and in [15] was “inactive” in each case. In addition, in test [7], the activation was 5.88% (inactive). Also, the viability change in test [8] is -12%. In addition, the Potency in [16] was 631 nM (active).

Source of the values: PubChem BioAssay (NCATS).
